Measured values: PubChem BioAssay AID720542 (National Center for Advancing Translational Sciences (NCATS), 2013)
Hit rate of the full screen: of about 360,000 compounds, about 740 (0.21%) were called active. Not shown: some 2% with an inconclusive outcome. The sample as a whole holds a higher share of actives than the screen did. Values without a mark were called inactive. The call rests on the fitted dose curve; in most records, active means well fitted inhibition curve with a large enough effect; inconclusive means small, poorly fitted or top-dose-only effect; inactive means no such curve, though single readings can be large or run the other way.

Tested on: Plasmodium falciparum AMA1 (3D7) - RON2 peptide interaction
Test: qHTS for Inhibitors of AMA1-RON; Towards Development of Antimalarial Drug Lead: Primary Screen; further: nearly all actives have a fitted effect of over 45% in size;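 on activity change, negative = inhibition: 0% = vehicle wells and -100% = peptide control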
Details: AlphaScreen AMA1-biotinylated RON2 peptide binding; series mostly up to 58.2 µM; activity change, negative = inhibition: at the top concentration
Description: Plasmodium, the causative agent of malaria, is one of the world's deadliest parasitic diseases. Currently there is no vaccine available and there is widespread resistance to common anti-malarial drugs. This warrants novel, alternative approaches for developing improved therapy. During infection, one such essential interaction is between two parasite proteins, the apical membrane antigen1 (AMA1) that is translocated onto the merozoite surface and the rhoptry neck protein 2 (RON2), which is transferred to the red blood cells (RBC) membrane during invasion (Besteiro et.al., 2009). Recently, the Miller lab has shown that the interaction between AMA1 and RON2 is essential for junction formation of the parasite with the host cell (Srinivasan et.al., 2011). The binding of the RON2 peptide to the hydrophobic pocket in AMA triggers the formation of the moving junction which provides a firm anchor for the parasite to pull itself into the RBC using its actin-myosin motor; an irreversible step that commits the parasite for invasion. Only one AMA1 and RON2 genes exists in Plasmodium and there are no alternate pathways. Moreover, the region corresponding to RON2 peptide is conserved in all P. falciparum isolates for which sequences are available. The key residues in the AMA1 hydrophobic pocket that binds RON2 are also conserved and indicate a functional constraint governing this essential step in invasion since a short RON2 peptide (RON2L) corresponding to the binding region on AMA1 is sufficient to compete with the native RON2 protein and inhibits invasion (Tonkin et.al, 2011). Therefore, developing small molecule inhibitors of this interaction offers a promising target opening a new arena for anti-malarial therapeutics drug design.
In collaboration with the Miller lab, a quantitative High Throughput Screen using the AlphScreen technology was developed using a recombinant his-tagged AMA1 and a biotinylated RON2 peptide. This fluorescent screen was assayed against the NIH Molecular Libraries Small Molecule Repository (MLSMR). Inhibition of this protein-protein interaction is the desired outcome of this assay. However, due the limitations of this AlphaScreen assay, a large number of artifacts were observed. An AlphaScreen counterscreen was run to identify the true inhibitors, triage compound activity, and weed out false positives.
NIH Chemical Genomics Center [NCGC]
NIH Molecular Libraries Probe Centers Network [MLPCN]
Assay Submitter (PI): Louis Miller, National Institute of Allergy and Infectious Disease (NIAID)
Two microliters of his-tagged AMA1 3D7 allele protein (final concentration 25 nM) was dispensed into a 1,536-well assay plate. Small molecules and positive control peptides were pin-transferred (23 nL or 46 nL) via Kalypsys pin-tool equipped with a 1,536-pin array, resulting in final compound and peptide concentration ranges of 91.5 nM - 57.2 µM, and 15.6 nM - 2.00 µM, respectively. Unlabeled RON2 peptide or R1 peptide ([…]) that specifically binds the 3D7 AMA1 was used as a positive control that inhibited the binding of RON2L to AMA1. After 15 minutes incubation, 1 uL of biotinylated RON2 peptide (final concentration 25 nM) or buffer were dispensed and the assay plate was incubated for an additional 30 minutes at room temperature and protected from light. This was followed by an addition of 1 uL mixture of donor and acceptor beads (10 ug/mL final concentrations for each). The plates were incubated for 30 min at room temperature and read using the EnVision(R) plate reader (PerkinElmer). Maximum inhibition response was normalized to the positive control signal while no inhibition response was normalized to the DMSO treated wells.
Potency means the concentration at half of the fitted maximal effect.

| Compound | activity change, negative = inhibition [%] | Potency |
| --- | --- | --- |
| COCCN(C(=O)c1ccco1)c1nnc(-c2ccc(OC)cc2)s1 | 3.14 | – |
| Cc1cc(C)cc(NC(=O)N2CCC(NC(=O)c3ccc(F)cc3)CC2)c1 | 24.4 | – |
| COc1cccc(-n2c(=O)c3c(C)c(C(=O)N(C)C)sc3n(CC(=O)NCCc3ccc(OC)c(OC)c3)c2=O)c1 | 4.48 | – |
| CCCCC(=O)NNC(=S)NC(=O)C(c1ccccc1)c1ccccc1 | 45.2 | – |
| Cc1cc(NC(=O)CCS(=O)(=O)c2ccc(F)cc2)no1 | -10 | – |
| c1ccc(CCC2=NCCn3cccc32)cc1 | – | inactive |
| CC(NC(=O)c1ccc(N2CCNCC2)c([N+](=O)[O-])c1)C12CC3CC(CC(C3)C1)C2 (stereo not drawn) | -12.1 | – |
| C#CCOCCOCCOCCNc1nc(N2CCN(C(=O)C([C@@H](C)CC)n3cc(C(N)COC(=O)C(F)(F)F)nn3)CC2)nc(N2CCN(C(=O)[C@H](Cc3ccc(O)cc3)n3cc(C(N)[C@H](C)CC)nn3)CC2)n1 (stereo partly drawn) | 13.4 | – |
| CN(Cc1ccccc1F)c1cc2c(c3c1ccn3C)C1CCC2O1 (stereo not drawn) | – | 31.6 µM (active) |
| C=C1C2C[C@H](O)C(C)(C)[C@@]2(O)[C@H](O)C[C@]23C[C@@](C)(O)[C@H](CC[C@H]12)[C@H]3O (stereo partly drawn) | 6.34 | – |
| O=c1ccc2c(-c3ccccc3S(=O)(=O)O)c3ccc(O)c(O)c3oc-2c1O | – | 5.01 µM (active) |
| COC(=O)Nc1ncc(CN2CCCCC2)s1 | 11.8 | – |
| Cc1cc(NC(=O)CSc2nnc(-c3ccc(Cl)s3)o2)no1 | – | 2.24 µM (active) |
| CC(c1ccco1)N(C(=O)COc1ccccc1[N+](=O)[O-])c1ccccn1 (stereo not drawn) | 3.66 | – |
| CC1(C)CC(=O)c2cnc3nc4ccccc4n3c2C1 | -13.2 | – |
| COc1ccccc1/C=C/C=N/NC(=O)CN1CCN(Cc2ccccc2)CC1 | 2.67 | – |
| CC(C)NC(=O)Nc1ccc2c(c1)C(=O)N([C@H](C)CO)C[C@H](C)[C@@H](CN(C)Cc1ccc(C(F)(F)F)cc1)OCCCC[C@@H](C)O2 | 12.3 | – |
| COc1ccc(OC)c(C2C3=C(N=c4s/c(=C\c5cccc(O)c5)c(=O)n42)c2ccccc2CC3)c1 (stereo not drawn) | -12.8 | – |
| CC(=O)c1c(C)[nH]c(C(=O)OCC(=O)Nc2cc(S(=O)(=O)N3CCCCC3)ccc2C)c1C | 6.19 | – |
| Cc1ccc(NC(=O)COC(=O)CCc2nc3ccccc3n2-c2ccccc2)c(C)c1 | -3.7 | – |
| Cc1ccc(/C=C2\CCn3c2nc2cc(C(=O)O)ccc2c3=O)c(C)c1 | 5.89 | – |
| Cc1ccc(-c2nnn(CC(=O)N(CCO)C(C(=O)NC(C)(C)C)c3ccncc3)n2)cc1 (stereo not drawn) | -5.68 | – |
| O=C1/C(=C\c2cccnc2)CN(Cc2ccccc2)C/C1=C\c1cccnc1 | -12.8 | – |
| COc1ccc(C(C#N)=C2C=CC(=NO)c3ccccc32)cc1 | – | 12.6 µM (active) |

| Compound | activity change, negative = inhibition [%] | Potency |
| --- | --- | --- |
| Cc1ccc(C2CC(c3cccc(Br)c3)n3nc(N)nc3N2)cc1 (stereo not drawn) | -13 | – |
| COc1ccc(CN2C(=O)C(C)S/C2=N/N=C/c2ccco2)cc1 (stereo not drawn) | -10.8 | – |
| Cc1ccc(C2=C/C(=C\c3cccnc3)C(=O)O2)cc1 | 0.0252 | – |
| COc1cc(Cl)c(C)cc1NC(=O)CSc1nnc(-c2ccco2)n1CC(C)C | -19.4 | – |
| CN1OC[C@@H]2CN(S(=O)(=O)c3cccc(C(F)(F)F)c3)[C@H](c3ccc(-c4cc5ccccc5o4)cc3)C[C@@H]21 | 6.6 | – |
| CCC(C)C(=O)Nc1ccccc1N1CCN(c2ccc(F)cc2)CC1 (stereo not drawn) | -27.4 | – |
| c1ccc(CSc2nnc(-c3ccco3)c(-c3ccco3)n2)cc1 | – | 31.6 µM (active) |
| COc1ccc2occ(C(=O)c3ccc(N=C(C)N(C)C)cc3)c2c1 | -7.37 | – |
| CN(/C(=N/S(=O)(=O)c1cccs1)c1ccccc1)c1ccc(O)cc1 | 1.51 | – |
| CCOC(=O)c1ccccc1NC(=O)COC(=O)C(Cc1c[nH]c2ccccc12)NC(C)=O (stereo not drawn) | -8.99 | – |
| CC1CCCN(C(=O)Cn2c(=O)oc3ccccc32)C1 (stereo not drawn) | 19.1 | – |
| Cc1occc1-c1nnc(SCC(=O)NC2CCCCC2)o1 | -2.44 | – |
| CC1(C)Cc2c(sc(NC(=O)C(=O)NCC3CCCO3)c2C(=O)O)CO1 (stereo not drawn) | 139 | – |
| Cc1ccc(N(C(=O)Cc2cccs2)C(C(=O)NCC2CCCO2)c2ccncc2)cc1 (stereo not drawn) | 8.2 | – |
| Cc1c(S(=O)(=O)NCc2ccccc2)c(=O)n(C)c(=O)n1C | 0.652 | – |
| C=CCn1c(SCc2c(C(=O)OC)sc(N)c2C(=O)OC)nnc1-c1ccc(Cl)cc1 | 10.1 | – |
| O=C(CSc1nnc2ccc(-c3ccncc3)nn12)N1CCCCC1 | 18.5 | – |
| O=C(O)c1ccc2c(=O)n3c(nc2c1)/C(=C/c1ccc(OC(F)F)cc1OC(F)F)CC3 | – | 20 µM (active) |
| CC1(C(=O)NCC2CCOCC2)Cc2c(-c3cccc(C(N)=O)c3)ccnc2O1 (stereo not drawn) | -0.312 | – |
| COc1ccc(C2CC(c3ccc(Cl)cc3Cl)Nc3nc(N)nn32)cc1OC (stereo not drawn) | -7.14 | – |
| Cc1ccc(S(=O)(=O)N2CCCCC2)cc1NC(=O)CCNC(=O)c1ccccc1 | 2.37 | – |
| CC12COC3(C(=O)Nc4ccc(Cl)cn4)CC1CCC32C (stereo not drawn) | 11.8 | – |
| Oc1ccc2ccccc2c1N=Nc1nccs1 | – | 28.2 µM (active) |
| COc1ccc(NC(=O)NC2CC3CCCC(C2)N3Cc2ccccc2)cc1 (stereo not drawn) | 1.56 | – |
